Compound activity: PubChem BioAssay, National Center for Advancing Translational Sciences (NCATS)
Giardia kill – Giardia lamblia killing; activity change, % at 7.66 µM, hits read low; 0.15% of 340,000 active; AID 540267; Giardia lamblia trophozoite viability; in the data active = activity change below about -80%; inconclusive = between about -30% and that limit;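 note: parasites exposed to compound for two days anaerobically before the ATP read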
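Anaerobic 48 hrs incubation at 37 deg C of 100 trophozoites/well with test compounds; ATPLite 1-Step luminescence, 15-30 min RT, reports cellular ATP as viability.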
DT40 TDP1 no CPT – qHTS for Inhibitors of human tyrosyl-DNA phosphodiesterase 1 (TDP1): qHTS in cells in absence of CPT. 15% of 420,000 active. AID 686978, 2013. DT40 Tdp1-/- hTDP1 cells, no CPT, ATP luminescence, 48 h. Potency, µM (top dose mostly 46.2 µM), for the others: top-dose activity change, negative = growth inhibition, usual class: inhibitors; note: potency is the fitted concentration of half-maximal effect; nearly all actives have a fitted effect of over 55% in size
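Compound effects on proliferation are scored in DT40 Tdp1-/-;hTDP1 cells in the absence of CPT. ATP levels (CellTiter-Glo luminescence) are recorded after a ≥48 hr, 37 °C incubation.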
TDP1 inh – TDP1 (human) enzyme inhibition; AID 485290; 0.28% of 350,000 active; Q9NUW8; Potency, µM (series often up to 130 µM), for the others: at the highest dose activity change, negative = inhibition, actives largely listed as inhibitors; recombinant TDP1, AlphaScreen DNA substrate cleavage; note: potency is the fitted concentration of half-maximal effect; nearly all actives have a fitted effect of over 40% in size
Target sequence (Q9NUW8 whole entry, looked up): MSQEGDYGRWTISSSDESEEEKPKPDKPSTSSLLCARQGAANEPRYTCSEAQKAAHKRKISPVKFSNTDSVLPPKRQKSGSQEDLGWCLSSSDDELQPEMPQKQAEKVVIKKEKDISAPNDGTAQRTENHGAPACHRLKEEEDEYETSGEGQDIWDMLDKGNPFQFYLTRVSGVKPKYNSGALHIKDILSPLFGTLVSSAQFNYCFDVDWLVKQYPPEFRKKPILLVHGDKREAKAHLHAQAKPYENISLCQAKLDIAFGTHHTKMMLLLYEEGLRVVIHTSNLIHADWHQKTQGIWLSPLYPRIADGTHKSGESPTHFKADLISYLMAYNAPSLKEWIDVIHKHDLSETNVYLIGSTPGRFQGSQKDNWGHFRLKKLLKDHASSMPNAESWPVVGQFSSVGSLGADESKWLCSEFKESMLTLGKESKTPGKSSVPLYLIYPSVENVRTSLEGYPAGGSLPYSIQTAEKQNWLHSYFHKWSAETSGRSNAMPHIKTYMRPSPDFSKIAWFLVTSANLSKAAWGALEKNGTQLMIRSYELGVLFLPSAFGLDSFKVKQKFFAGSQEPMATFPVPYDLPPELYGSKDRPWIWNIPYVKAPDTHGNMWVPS
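Enzyme-compound mixtures sat 15 min at room temperature, followed by a 5 min reaction with 15 nM final substrate and 10 min with AlphaScreen beads. Recombinant human Tdp1 was used at 1 nM final.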
ELG1 DNA repair – inhibitors of ELG1-dependent DNA repair in HEK293T cells | HEK293T ELG1-luciferase reporter, luminescence, 16 h; DNA damage induced by 5-fluorouridine | Potency, µM (highest dose often 46.1 µM), inactives show top-dose activity change, negative = inhibition, most hits filed as inhibitors | 2.3% of 330,000 active | AID 504467; note: potency is the fitted concentration of half-maximal effect; nearly all actives have a fitted effect of over 55% in size
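HEK293T cells expressing luciferase-tagged ELG1 (2,000/well) received 5-Fluorouridine plus compound or DMSO for 16 hr at 37 °C. Luciferase was read by ONE-Glo luminescence after 30 min at room temperature.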
IL-1B inflam inh – inflammasome signaling inhibition, IL-1 beta readout. THP-1 LPS/ATP IL-1B secretion, AlphaLISA, 16 h; stronger effect = lower value. activity change, % at 57.5 µM. 4.7% of 360,000 active. AID 743279; in the data active = activity change below about -50%; inconclusive = mostly about -30% to -49%
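Secreted IL-1B measured by AlphaLISA bead assay after 16 h compound exposure of THP-1 cells; compounds (final up to 57.5 uM) added 1 h before LPS (250 ng/mL) and ATP (1.25 mM) stimulation; lower signal means less secretion.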
DT40 TDP1 CPT – growth inhibition of DT40 Tdp1-/-;hTDP1 cells with camptothecin (screen for TDP1 inhibitors) | chicken DT40 Tdp1-/-;hTDP1 cells + 20 nM CPT, ATP luminescence, 48 h | 12% of 420,000 active | Potency, µM (series often up to 46.2 µM), for inactives: at the top dose activity change, negative = growth inhibition, usual class: inhibitors; note: potency is the fitted concentration of half-maximal effect; nearly all actives have a fitted effect of over 55% in size
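Chicken DT40 Tdp1-/- cells complemented with human TDP1, 400 cells/well, exposed to compounds plus 20 nM camptothecin for at least 48 h at 37 C; viability read as ATP content by CellTiter-Glo luminescence.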
Numbers without * were called inactive; ? = inconclusive; . = not tested or not shown; [ ] = remark or other dose. Most compounds without a hit are left out; they make up all but 19% or so of the library. Unless noted, calls come from the whole dose curve; as a rule, active = well fitted curve in the direction sought with a large enough effect; inconclusive = small, poorly fitted or top-dose-only effect, or another doubt; inactive = no such curve, though single readings can be large; an effect the other way counts as inactive or inconclusive. % is set by controls: 0 for no effect and ±100 for the full control effect.

SMILES	Giardia kill	DT40 TDP1 no CPT	TDP1 inh	ELG1 DNA repair	IL-1B inflam inh	DT40 TDP1 CPT
COc1cc(C)c(C)cc1S(=O)(=O)NC1CC(C)(C)NC(C)(C)C1	-9	1%	.	11%	-2	11%
COc1cc2c(NC3CCN(C)CC3)nc(N3CCCN(C)CC3)nc2cc1OCC1CCCNC1 (centres undefined)	.	0%	.	.	.	-16%
COc1ccc(N(C)S(=O)(=O)c2cccc(C(=O)NC3=NCCS3)c2)cc1	-8	?	8%	?	-8	-19%
CCN1CCN(C(c2ccccc2Cl)c2sc3nc(-c4ccco4)nn3c2O)CC1 (centres undefined)	.	-16%	3%	.	.	-10%
CCC1CCCCN1C(=S)Nc1ccc(OC(F)F)cc1 (centres undefined)	-26	?	3%	2%	-2	-11%
COc1ccc(N(C)S(=O)(=O)c2cccc(C(=O)NCC3CCCCC3)c2)cc1	-5	13µM*	7%	?	-50*	23µM*
CCOc1ccc(CCN2C(=S)N([C@@H](CC(C)C)CN3CCCC3CN3C(=S)NC[C@@H]3CC(C)C)C[C@@H]2CC(C)C)cc1 (some centres undefined)	6	18µM*	.	.	26	?
Cc1ccc(N(C)C(=O)c2cc(S(=O)(=O)N3CCOCC3)cn2C)cc1	.	-16%	3%	.	.	-19%
Cc1ccc(-n2ncc3c(Nc4ccccc4C)ncnc32)cc1	.	16µM*	5%	.	.	?
Cc1ccc(NS(=O)(=O)c2ccc(C(=O)N3CCOCC3)cc2)cc1	5	?	-6%	0%	20	?
Cc1ccc(C)c(S(=O)(=O)c2nnn3c2nc(NC(C)C)c2sccc23)c1	.	?	5%	.	.	23µM*
Cc1ccsc1-c1cc2nc(NCCCN(C)C)n(C)c(=O)c2s1	.	23µM*	.	.	0	23µM*
CCOc1nc(N=C(N)N)nc2c(C)cccc12	-7	23µM*	-2%	?	-12	16µM*
O=C(COc1ccc(Cl)cc1Cl)NC(=S)N1CCCc2ccccc21	2	21µM*	-8%	0%	-12	?
CCN(CC)C(=O)[C@H]1C[C@H](CC(=O)NC(C)(C)C)C(=O)N2CCc3c([nH]c4cc(-c5ccco5)ccc34)[C@]12C	-17	18µM*	2%[56.1 µM]	-28%	-8	23µM*
CCCc1c(C)c2cccc(C)c2[nH]c1=O	13	?	2%	10%	-17	?
COc1ccccc1/C=C/C=N/n1c(-c2n[nH]c3c2CCC3)n[nH]c1=S	-7	13µM*	4%	?	-23	?
COC(=O)c1ccc([C@H]2Nc3ccc(S(=O)(=O)Nc4ccc(C)cc4)cc3[C@H]3C=CC[C@H]32)cc1	.	15µM*	.	.	.	13µM*
COc1cccc(-c2nnc3sc(-c4ccccc4)nn23)c1	5	23µM*	2%	3%	-24	?
O=c1[nH]cnc2nn(-c3ccccc3)nc12	13	-2%	6%	?	6	-16%
Cc1cccc(N(C(=O)c2snc(C(N)=O)c2N)C(C(=O)NC2CCCC2)c2ccc(C)o2)c1 (centres undefined)	10	15µM*	-14%	5%	-18	18µM*
Cc1ccc(CNc2ncnc3c2c(-c2ccccc2)cn3-c2cccc(Cl)c2)cc1	.	18µM*	5%	.	.	?
Cn1nc(C(=O)N2CCCCC2)c2c1-c1ccccc1S(=O)(=O)C2	?	28%	2%	24%	-13	-1%
CS(=O)(=O)N(CC(=O)N1CCCCCC1)c1cccc([N+](=O)[O-])c1	-9	7%	.	28%	1	2%
